{"source": "PubChem BioAssay (NCATS)", "note": "Records with an inconclusive call do not appear. A call without a number means that no potency is given here. Values without a mark were called inactive. Active and inactive are the calls of the source. The call rests on the fitted dose curve; in most records, active means well fitted cell-killing curve with a large enough effect; inconclusive means small, poorly fitted or top-dose-only effect, or effect the other way; inactive means flat fitted curve, though single readings scatter. Potency means the concentration at half of the fitted maximal effect.", "data": [{"system": "Tov112D", "assay": "Primary qHTS to identify gynecologic anti-cancer compounds using libraries of approved drugs and bioactive compounds (AID 1345084); further: nearly all actives have a fitted effect of over 55% in size", "details": "Gynecologic cancer cell panel viability, ATPlite luminescence, 48 h; series mostly up to 57.5 µM", "procedure,_shortened": "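Five-concentration response, 48 h; readout is ATP-driven luciferase luminescence.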", "values": [{"molecule": "Cc1nc(N)nc(N)c1-c1ccc(Cl)c(Cl)c1", "Potency": "3.55 µM (active)"}, {"molecule": "CC(=O)N(c1onc(C)c1C)S(=O)(=O)c1ccc(N)cc1", "Potency": "inactive"}, {"molecule": "COC(=O)C1=C(C)NC(C)=C(C(=O)OCCc2ccc(N3CCN(C(c4ccccc4)c4ccccc4)CC3)cc2)C1c1cccc([N+](=O)[O-])c1", "note": "(stereo not given)", "Potency": "inactive"}, {"molecule": "CCCCN(CCCC)C(C(N)=O)c1ccc(OC)cc1", "note": "(stereo not given)", "Potency": "inactive"}, {"molecule": "Cc1nc2n(c(=O)c1CCN1CCC(C(=O)c3ccc(F)cc3)CC1)CCS2", "Potency": "inactive"}, {"molecule": "CCc1cccc2c(CCO)c[nH]c12", "Potency": "inactive"}, {"molecule": "c1ccc2c(c1)CCc1ccccc1N2", "Potency": "inactive"}, {"molecule": "C/C=C(/C(=C/C)c1ccc(OC(C)=O)cc1)c1ccc(OC(C)=O)cc1", "Potency": "inactive"}, {"molecule": "N[C@@H](Cn1ccc(=O)c(O)c1)C(=O)O", "activity change, negative = cytotoxicity": "12.5% [at 6.55 µM]"}, {"molecule": "COC(=O)c1cc(Cl)ccc1OC", "Potency": "inactive"}, {"molecule": "O=C(O)Cn1cnnn1", "Potency": "inactive"}, {"molecule": "CN1Cc2cc(C(=O)N3CCC(C4CCNCC4)CC3)ccc2N[C@@H](CC(=O)O)C1=O", "Potency": "inactive"}, {"molecule": "COc1ccc(OC(=O)N(CC(=O)O)Cc2ccc(OCCc3nc(-c4ccccc4)oc3C)cc2)cc1", "Potency": "inactive"}, {"molecule": "CCN(CC)CCN", "Potency": "inactive"}, {"molecule": "CCCCC(O)/C=C(C)/C=C/C=C/C(=O)N1CCCC1=O", "note": "(stereo not given)", "Potency": "inactive"}, {"molecule": "CC(=O)[C@H]1CC[C@H]2[C@@H]3C=CC4=CC(=O)CC[C@@]4(C)[C@@H]3CC[C@]12C", "Potency": "inactive"}, {"molecule": "Nc1cc(C(F)(F)F)ccc1S", "Potency": "inactive"}, {"molecule": "CCN(CC)CC(=O)Oc1ccc(NC(C)=O)cc1", "Potency": "inactive"}, {"molecule": "CC(C)(C)c1cc(C=O)cc(C(C)(C)C)c1O", "Potency": "inactive"}, {"molecule": "COC(=O)[C@H]1[C@H]2C[C@@H]3c4[nH]c5cc(OC)ccc5c4CCN3C[C@H]2C[C@@H](OC(=O)/C=C/c2ccc(O)c(OC)c2)[C@@H]1OC", "Potency": "inactive"}]}]}
